Screening data as filed in PubChem.
Shown are actives, neighbours in structure and some others; about 3.5% of the full set was active somewhere.
Pf apPOL inh: Pf-apPOL DNA polymerase inhibition; 210,000 compounds, 0.25% hits; inhibition, % at 10 µM; Recombinant Pf-apPOL, molecular beacon fluorescence, 1.5 h; AID 1794808
mHTT CaM bind: disrupts binding of mutant huntingtin to calmodulin; P42858; AlphaScreen His-mHTT/GST-CaM binding, luminescence; inhibition, % at 15 µM; 190,000 compounds, 3.6% hits; AID 1671202;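 also: 0% = both proteins with DMSO and 100% = one protein alone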
An asterisk follows results filed as active; i = inactive; . = no result shown; ! = not confirmed by another sample. Rule as the data show it: active = inhibition above about 50%; inactive = the rest.

SMILES | Pf apPOL inh | mHTT CaM bind
CC1=C(C(=O)Nc2cccc(F)c2)C(c2cccc([N+](=O)[O-])c2)C2=C(CC(C)(C)CC2=O)N1 (centres undefined) | -14 | 21
Oc1ccc(-c2nc(-c3ccc(F)cc3)c(-c3ccncc3)[nH]2)cc1 | 17 | .
O=S(=O)(NCC1(c2ccccc2)CC1)c1ccc2c(c1)OCCO2 | . | -9
COc1cc(C2C=C(c3ccc(Cl)cc3)Nc3ncnn32)cc(OC)c1OC (centres undefined) | 0 | 76*
COc1ccc(C(=O)Nc2ccc3c(c2)CN(C(=O)C(C)C)CC3)c(OC)c1 | 17 | 4
Cc1c2c(n(Cc3c(F)cccc3F)c1C(=O)NCc1ccccn1)CCCC2 | -2 | 17
c1cnc(-c2n[nH]c(C3CCN(CC4CCCCC4)CC3)n2)cn1 | -5 | -1
Cc1nc(-c2ccncc2)nc2c1CCC(=O)N2CC1CCCO1 (centres undefined) | 14 | 12
N#Cc1cccc(C(=O)N2CCCn3nc(-c4ccc(Cl)cc4)cc3C2)c1 | 0 | 55*
Cc1nn(S(=O)(=O)c2ccccc2[N+](=O)[O-])c(C)c1Sc1ccccc1 | -9 | 0
Cc1ccc(NS(=O)(=O)c2cc3c(s2)CCN(C(=O)C2CC2)C3)cc1C | 2 | 11
CCc1cccc(Nc2c(-c3nc(C)no3)cnc3nc(C)ccc23)c1 | -15 | 68*
COc1cc(OC)c(C=Nc2ccccc2)cc1Br | -2 | 4
c1ccc(-c2nnc3sc(C4CCCCC4)nn23)nc1 | . | 5
N#CCC(=O)c1ccc(Cl)cc1 | 1 | 14
CN(C)CCCN(C(=O)Cc1ccccc1)c1nc2ccc(Br)cc2s1 | -6 | 100*
CCOC(=O)c1sc(NC(=O)Nc2ccccc2C(F)(F)F)nc1C | -4 | -18
Cc1ccc(N2C(=O)NC3CC2(C)Oc2ccc(Br)cc23)cc1Cl (centres undefined) | -4 | 55*
O=C(NCCCc1ccccc1)c1ccc2c(c1)NC(=O)C1CCCN21 (centres undefined) | 4 | 67*
Cc1ccc(OCC(O)CNC(C)(C)C)cc1C (centres undefined) | 0 | 0
O=C(CCCOc1ccccc1)N1CCN(Cc2ccccc2)CC1 | -1 | 8
COc1ccc(C2CC(c3ccco3)=Nc3ccccc3S2)cc1OC (centres undefined) | -2 | 46
CCCNC(=O)C1CCN(c2nc3ccc(-c4cccs4)nc3s2)CC1 | 0 | 9
COc1ccccc1NC(=O)N1CCCC2(C1)Nc1ccccc1NC2=NC(C)(C)C (centres undefined) | -4 | 67*
COC(c1cccs1)c1c(C)[nH]c2ccccc12 (centres undefined) | 4 | 60*
SMILES | Pf apPOL inh | mHTT CaM bind
CCC(=O)N1CCC(CCOc2cccc(F)c2)CC1 | -1 | -11
Cc1ccc(C2=NN(C(=O)CN(C)C(=O)C(C)C)C(c3ccc(F)cc3)C2)cc1C (centres undefined) | 3 | 98*
Cc1ccc2c(c1)NC(=O)C(C(=O)Nc1ccc(OC(F)(F)F)cc1)O2 (centres undefined) | 0 | -10
C=CCn1c(=O)c(C(=O)Nc2nc3ccccc3s2)c(O)c2ccccc21 | 2 | -3
CC1=NN(c2cccc(Cl)c2)C(=O)/C1=C/c1ccc(-c2cc([N+](=O)[O-])ccc2O)o1 | -3 | 92*
O=C(Nc1cccc(F)c1)N1CCCC2(C1)Nc1cccnc1NC2=NCc1ccccc1 (centres undefined) | -8 | 64*
Cc1ccccc1NC(=O)c1cc2cc(Cl)cc(Cl)c2oc1=O | -8 | 2
CC(C)CC(=O)N1CCN(CC2CC=CCC2)CC1 (centres undefined) | 91* | 4
Cc1cc(C)cc(C(=O)Nc2c3c(nn2C(C)(C)C)CSC3)c1 | 13 | 24
Cn1c2c(c(=O)[nH]c1=O)C(c1ccc(OCc3ccccc3)cc1)C1=C(N2)c2ccccc2C1=O (centres undefined) | -94 | 86*
CCOc1cc2c(-c3cc4cccc(OC)c4o3)cc(=O)oc2cc1C | 3 | -6
Cc1ccc(-c2nccc(C3CCCN(C(=O)c4ccc(F)cc4)C3)n2)cc1 (centres undefined) | -1 | -6
Cc1ccc(NC(=O)CN2CCC3(CC2)N=C(c2ccccc2)C(=O)N3)c(C)c1 | -4 | 56*
Nc1ccc2c(c1)OC1(CCCC1)O2 | 5 | 60*!
Cc1cc2[nH]c(C(=O)Nc3ccc(F)c(F)c3F)c(CN3CCOCC3)c2s1 | 33 | 22
CCN1CCN(c2ncc3c(n2)CCN(Cc2ccc(Cl)c(F)c2)C3)CC1 | 1 | 63*
O=c1/c(=C/c2cccnc2)sc2n1CN(c1ccc3c(c1)OCO3)CN=2 | -5 | 3
N#C/C(=C\c1cccc(F)c1)c1nc2ccccc2[nH]1 | -4 | 100*
Brc1cccc(C2=Nn3c(nnc3-c3ccccn3)SC2)c1 | . | 54*
O=C(CN(c1ccc(F)cc1)S(=O)(=O)c1ccc2c(c1)OCCO2)NC1CCCCC1 | -8 | 0
O=C(NCCCn1ccnc1)c1ccc(Cl)cc1 | 2 | -4
C=CCN1C(=O)C2(Oc3ccccc3C3CC(c4ccccc4)=NN32)c2ccccc21 (centres undefined) | 0 | 7
CC(=O)N(C1=C(N2CCCCC2)C(=O)c2ccccc2C1=O)c1cccc(F)c1 | -10 | 16
COc1ccc(C(=O)N2CCC(n3c(-c4ccco4)nc4cccnc43)C2)cc1 (centres undefined) | -5 | -5
Nc1nc(-c2cc3cc(Cl)cc(Cl)c3oc2=O)cs1 | 0 | -16
SMILES | Pf apPOL inh | mHTT CaM bind
O=C(Nc1ccc2c(c1)OCCO2)N1CCC(n2c(-c3ccco3)nc3cccnc32)C1 (centres undefined) | -1 | 35
CS(=O)(=O)N1CC(C(=O)Nc2ccccc2)C2(CCCCC2)C1 (centres undefined) | -1 | 12
COc1ccccc1C1CC(c2ccc(I)cc2)Nc2ncnn21 (centres undefined) | -8 | 41
CCN1c2cc(C)ccc2-n2cccc2C12CCN(C(=O)NCc1cccc(OC)c1)CC2 | 2 | 34
CC(=O)Oc1ccc2c(c1)OC(=Cc1ccccc1Br)C2=O | -6 | 0
O=C(Nc1cccc2ncccc12)C(c1ccccc1)n1cccc1 (centres undefined) | 26 | 78*
Cc1ccc(NC(=O)CN2CCC(c3nc(-c4cccs4)no3)CC2)c(Cl)c1 | -5 | -5
NS(=O)(=O)c1ccc(NC(=O)CC(NCc2ccco2)C(=O)O)cc1 (centres undefined) | -2 | -23
COc1ccc(OC)c(C=C2Oc3c(ccc4c3CN(Cc3ccco3)CO4)C2=O)c1 | -8 | 16
CCC(=O)N1CCN(c2nc3c(s2)CC(C(=O)N2CCN(C)CC2)CC3)CC1 (centres undefined) | 3 | -3
Cc1cc(/C=C2\NC(=O)N(Cc3ccc(Cl)cc3)C2=O)c(C)n1-c1ccc(C#N)cc1 | -4 | 51*
COc1ccc(NC(=O)Nc2ccc(Nc3cc(-n4cccn4)ncn3)cc2)c(C)c1 | 1 | 1
Cc1ccc(N2C=C(C#N)S(=O)(=O)c3ccc(C)cc32)c(Br)c1 | -5 | 6
O=C(Nc1cccc(O)c1)c1nn2c(C(F)(F)F)cc(-c3ccco3)nc2c1Br | 7 | 61*
CCCC1CCC(C2=N/C(=C/c3cc(OC)ccc3OC)C(=O)O2)CC1 (centres undefined) | 0 | -30
CC1=NN(c2ccccc2)C(=O)/C1=C/c1ccc(-c2ccc([N+](=O)[O-])cc2C)o1 | -9 | 1
O=[N+]([O-])c1cccc(C2Nc3c(Cl)cccc3C3C=CCC32)c1 (centres undefined) | -1 | 75*!
Cc1ccccc1-n1nc2c(c1NC(=O)c1ccc(Cl)c([N+](=O)[O-])c1)CSC2 | -6 | 56*
CCOc1ccccc1NC(=O)c1c(NCc2ccccn2)sc2c1CCCCC2 | -22 | 73*
CC(C)Oc1ccc(CN2C(=O)CCC2(C)C(=O)NCc2ccccc2)cc1 (centres undefined) | -1 | 11
COc1ccc(N2C(=N)S/C(=C\c3ccccc3[N+](=O)[O-])C2=O)cc1 | -1 | 23
